Reference: PubChem BioAssay (EPA / NIEHS)
Calls of active or inactive are those of the source. Rule for the calls: active = hit-call score of the fitted dose curve at least 0.9, where 1 is the maximum; inactive = score below 0.9.

Legend:
[1] = ATG_ISRE_CIS: Attagene CIS-FACTORIAL HepG2 Assay for human Interferon Regulatory Factor 1 (IRF1) binding to an Interferon-Stimulated Response Element (ISRE) (AID 2282948); conditions: HepG2 ISRE cis-reporter (Attagene), mRNA transcription readout; actives raise or lower the signal
Method in brief: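 Read-out: fluorescent RT-PCR products resolved by capillary electrophoresis, reporting endogenous transcription factor activity via ISRE-driven reporter mRNA in transfected HepG2 cells dosed for 24 h; gain or loss fitted relative to DMSO.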

[2] = ATG_M_32_CIS: Attagene CIS-FACTORIAL HepG2 Assay for M32 Transcription Factor (Internal Marker) (AID 2282949); conditions: HepG2 Attagene cis-factorial M32 reporter, mRNA; actives raise or lower the signal;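 note: background control marker of the multiplexed CIS panel rather than a real target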
Method in brief: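 Transient MRTU transfection of HepG2; 24 h compound treatment; TriZol RNA, oligo(dT) RT, reporter PCR, 6-FAM primer extension, HpaI cut, CE. Gain/loss of signal vs DMSO.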

[3] = ATG_M_06_CIS: Attagene CIS-FACTORIAL HepG2 Assay for M06 Transcription Factor (Internal Marker) (AID 2282950); conditions: HepG2 Attagene CIS-FACTORIAL M06 internal marker reporter; actives raise or lower the signal
Method in brief: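 One of many multiplexed endpoints: HepG2 reporter mRNA after 24 h dosing, detected by RT-PCR and capillary electrophoresis fluorescence; gain or loss of signal analysed against DMSO.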

[4] = target: Heat shock factor protein 1 (Homo sapiens) (UniProt Q00613); assay: ATG_HSE_CIS: Attagene CIS-FACTORIAL HepG2 Assay for human Heat Shock Transcription Factor 1 (HSE) (AID 2282953); conditions: HepG2 HSE cis-reporter, Attagene RNA transcription; actives raise or lower the signal
Heat shock factor protein 1 (Homo sapiens), sequence (Q00613 whole entry, looked up): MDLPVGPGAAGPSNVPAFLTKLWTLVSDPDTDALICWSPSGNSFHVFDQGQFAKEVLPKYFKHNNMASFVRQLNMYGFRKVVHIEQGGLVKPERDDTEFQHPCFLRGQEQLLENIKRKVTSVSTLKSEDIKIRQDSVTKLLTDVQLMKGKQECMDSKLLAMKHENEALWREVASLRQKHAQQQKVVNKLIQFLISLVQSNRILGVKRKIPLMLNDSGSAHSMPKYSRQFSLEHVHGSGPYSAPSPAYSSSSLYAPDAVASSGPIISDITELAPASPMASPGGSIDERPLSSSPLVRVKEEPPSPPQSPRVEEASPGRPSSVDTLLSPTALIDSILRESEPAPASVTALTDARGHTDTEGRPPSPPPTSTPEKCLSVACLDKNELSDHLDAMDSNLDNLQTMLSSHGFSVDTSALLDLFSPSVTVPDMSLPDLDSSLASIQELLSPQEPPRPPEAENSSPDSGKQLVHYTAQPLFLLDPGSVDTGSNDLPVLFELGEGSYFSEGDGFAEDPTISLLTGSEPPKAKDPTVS
Method in brief: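 Using HepG2 with transfected cis-driven reporter constructs, compound effects on endogenous factor activity are scored as reporter mRNA change at 24 h. Detection: RT-PCR, HpaI digestion, capillary electrophoresis; bidirectional fitting to DMSO.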

[5] = ATG_MRE_CIS: Attagene CIS-FACTORIAL HepG2 Assay for human Metal Responsive Element (MRE) (AID 2282954); conditions: HepG2 MRE cis-reporter transcription, Attagene multiplex; actives raise or lower the signal
Method in brief: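 Multiplexed cis-reporter assay in human HepG2 liver cells, 24 h incubation with test chemical. Reporter transcripts measured by RT-PCR and capillary electrophoresis; values from bidirectional curve fitting versus DMSO.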

[6] = ATG_PBREM_CIS: Attagene CIS-FACTORIAL HepG2 Assay for human Phenobarbital-responsive Enhancer Module (PBREM) (AID 2282955); conditions: HepG2 PBREM cis-reporter, Attagene multiplexed transcription; actives raise or lower the signal
Method in brief: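 HepG2 cells transiently transfected with multiple cis-regulated reporter transcription units; endogenous factor activity at the PBREM element measured as reporter mRNA 24 h after dosing, via RT-PCR and capillary electrophoresis of fluorescent fragments; bidirectional fitting versus DMSO.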

[7] = target: Paired box protein Pax-6 (Homo sapiens) (UniProt P26367); assay: ATG_Pax6_CIS: Attagene CIS-FACTORIAL HepG2 Assay for human Paired Box 6 (PAX6) (AID 2282956); conditions: HepG2 CIS-FACTORIAL PAX6 reporter transcription, RNA readout; actives raise or lower the signal
Paired box protein Pax-6 (Homo sapiens), sequence (P26367 whole entry, looked up): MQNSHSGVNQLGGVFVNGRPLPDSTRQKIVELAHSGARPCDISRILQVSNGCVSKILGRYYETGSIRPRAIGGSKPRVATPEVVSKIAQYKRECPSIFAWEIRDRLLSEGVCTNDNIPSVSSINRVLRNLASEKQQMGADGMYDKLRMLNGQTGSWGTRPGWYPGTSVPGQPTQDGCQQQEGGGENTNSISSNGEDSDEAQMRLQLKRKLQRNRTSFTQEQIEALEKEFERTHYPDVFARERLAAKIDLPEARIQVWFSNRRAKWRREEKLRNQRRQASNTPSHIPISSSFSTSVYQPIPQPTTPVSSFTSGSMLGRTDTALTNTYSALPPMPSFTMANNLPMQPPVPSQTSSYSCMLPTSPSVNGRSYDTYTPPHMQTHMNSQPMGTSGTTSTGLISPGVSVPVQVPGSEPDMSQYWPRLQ
Method in brief: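 Readout: reporter transcript fluorescence after RT-PCR and capillary electrophoresis. Cells: HepG2, transiently transfected with cis-regulated MRTUs. Exposure 24 h. Gain or loss of signal fitted bidirectionally relative to DMSO.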

[8] = ATG_PXRE_CIS: Attagene CIS-FACTORIAL HepG2 Assay for human Pregnane X Receptor Element (PXRE) (AID 2282957); conditions: HepG2 Attagene CIS-FACTORIAL PXRE reporter, mRNA; actives raise or lower the signal
Method in brief: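 Endogenous transcription factor activity in HepG2 was gauged through induction of reporter mRNA driven by a cis-regulating promoter element, sampled 24 h post-treatment. Activity was fitted in both directions against DMSO negative control.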

[9] = ATG_RORE_CIS: Attagene CIS-FACTORIAL HepG2 Assay for human RAR-related Orphan Receptor Element (RORE) (AID 2282959); conditions: HepG2 Attagene cis-factorial RORE reporter, mRNA; actives raise or lower the signal
Method in brief: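 HepG2 cells transiently transfected with multiple cis-element reporter transcription units, exposed to chemical for 24 h. Reporter mRNA quantified by RT-PCR, 6-FAM primer-extension labeling, HpaI digestion and capillary electrophoresis; bidirectional fit versus DMSO baseline.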

[10] = target: Transcription factor Sp1 (Homo sapiens) (UniProt P08047); assay: ATG_Sp1_CIS: Attagene CIS-FACTORIAL HepG2 Assay for human Specificity Protein 1 (Sp1) (AID 2282961); conditions: HepG2 Sp1 cis-reporter transcription, actives raise or lower the signal
Transcription factor Sp1 (Homo sapiens), sequence (P08047 whole entry, looked up): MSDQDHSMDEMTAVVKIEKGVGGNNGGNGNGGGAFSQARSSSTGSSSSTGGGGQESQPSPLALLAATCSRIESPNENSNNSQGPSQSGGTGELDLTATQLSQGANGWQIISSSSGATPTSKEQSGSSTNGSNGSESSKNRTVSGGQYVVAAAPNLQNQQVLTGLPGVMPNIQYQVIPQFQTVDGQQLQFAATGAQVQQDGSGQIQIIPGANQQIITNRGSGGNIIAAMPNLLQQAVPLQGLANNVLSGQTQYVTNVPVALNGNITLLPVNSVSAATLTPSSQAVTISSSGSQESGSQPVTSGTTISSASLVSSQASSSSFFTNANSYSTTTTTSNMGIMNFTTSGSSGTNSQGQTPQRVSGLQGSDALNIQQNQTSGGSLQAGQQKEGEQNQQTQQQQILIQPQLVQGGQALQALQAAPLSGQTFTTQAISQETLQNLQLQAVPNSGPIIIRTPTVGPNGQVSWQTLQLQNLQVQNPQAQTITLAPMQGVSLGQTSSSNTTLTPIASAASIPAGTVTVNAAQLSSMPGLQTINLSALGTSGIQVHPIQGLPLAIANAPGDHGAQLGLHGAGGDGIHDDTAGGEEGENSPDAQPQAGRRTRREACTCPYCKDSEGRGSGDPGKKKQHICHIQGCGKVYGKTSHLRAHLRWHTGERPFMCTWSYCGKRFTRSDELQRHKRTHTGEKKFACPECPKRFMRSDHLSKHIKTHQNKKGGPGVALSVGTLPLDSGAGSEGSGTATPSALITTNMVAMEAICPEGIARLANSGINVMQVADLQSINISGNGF
Method in brief: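 HepG2 cells transiently transfected with multiple reporter transcription units driven by cis-regulatory elements; Sp1-responsive reporter mRNA measured 24 h after dosing by RT-PCR and capillary electrophoresis fluorescence, fitted bidirectionally against DMSO baseline.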

[11] = ATG_SREBP_CIS: Attagene CIS-FACTORIAL HepG2 Assay for human Sterol Regulatory Element Binding (SREBP) (AID 2282962); conditions: HepG2 Attagene cis-factorial SREBP reporter, mRNA; actives raise or lower the signal
Method in brief: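 Readout: fluorescent reporter-transcript peaks resolved by capillary electrophoresis after RT-PCR. Cells were human HepG2 carrying transfected cis-promoter reporter constructs, dosed for 24 h. Gain or loss of signal was fitted against DMSO controls.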

[12] = target: Signal transducer and activator of transcription 3 (Homo sapiens) (UniProt P40763); assay: ATG_STAT3_CIS: Attagene CIS-FACTORIAL HepG2 Assay for human Signal Transducer and Activator of Transcription 3 (STAT3) (AID 2282963); conditions: HepG2, Attagene cis-factorial STAT3 reporter transcription; actives raise or lower the signal
Signal transducer and activator of transcription 3 (Homo sapiens), sequence (P40763 whole entry, looked up): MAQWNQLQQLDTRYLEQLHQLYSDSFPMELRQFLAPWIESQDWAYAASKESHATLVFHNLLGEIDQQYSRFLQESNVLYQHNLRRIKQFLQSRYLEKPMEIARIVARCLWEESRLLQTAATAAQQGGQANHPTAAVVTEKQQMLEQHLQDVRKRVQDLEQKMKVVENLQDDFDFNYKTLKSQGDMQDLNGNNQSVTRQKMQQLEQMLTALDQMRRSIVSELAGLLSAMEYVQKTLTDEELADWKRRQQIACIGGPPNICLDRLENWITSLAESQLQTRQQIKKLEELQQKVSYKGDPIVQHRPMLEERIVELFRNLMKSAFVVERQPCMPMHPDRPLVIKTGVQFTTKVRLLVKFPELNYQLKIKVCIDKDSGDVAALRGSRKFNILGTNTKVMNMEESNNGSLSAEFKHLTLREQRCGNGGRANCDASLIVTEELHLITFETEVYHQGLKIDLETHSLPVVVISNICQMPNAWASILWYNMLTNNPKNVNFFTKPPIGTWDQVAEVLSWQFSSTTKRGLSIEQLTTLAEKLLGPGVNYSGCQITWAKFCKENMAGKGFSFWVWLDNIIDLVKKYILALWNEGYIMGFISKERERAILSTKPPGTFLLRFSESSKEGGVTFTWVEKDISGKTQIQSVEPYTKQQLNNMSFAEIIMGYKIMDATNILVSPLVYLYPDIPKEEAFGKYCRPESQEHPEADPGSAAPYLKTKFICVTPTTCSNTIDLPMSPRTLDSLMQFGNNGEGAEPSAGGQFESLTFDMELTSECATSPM
Method in brief: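 Cis-factorial format: endogenous transcription factors in HepG2 drive transfected reporter units. After 24 h treatment, reporter RNA was reverse-transcribed, amplified, FAM-labelled and HpaI-digested before CE analysis; activity scored in both directions against DMSO.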

[13] = ATG_TA_CIS: Attagene CIS-FACTORIAL HepG2 Assay for human TA Basal Promoter (AID 2282964); conditions: HepG2 Attagene CIS-factorial TA basal promoter reporter; actives raise or lower the signal
Method in brief: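 Transient MRTU transfection of HepG2 preceded 24 h compound exposure. Reporter mRNA levels were then read by RT-PCR with capillary electrophoresis, and this background-control endpoint was fitted bidirectionally to DMSO.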

[14] = ATG_TCF_b_cat_CIS: Attagene CIS-FACTORIAL HepG2 Assay for human T-Cell-Factor with beta-catenin (TCF/b-cat) (AID 2282965); conditions: HepG2 TCF/beta-catenin cis-reporter transcription, actives raise or lower the signal
Method in brief: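 Measured: reporter mRNA in HepG2 transiently transfected with cis-promoter reporter units, 24 h after chemical addition. Fitting was bidirectional, DMSO as negative control.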

[15] = ATG_TAL_CIS: Attagene CIS-FACTORIAL HepG2 Assay for human TAL Basal Promoter (AID 2282966); conditions: HepG2 Attagene cis-factorial TAL promoter reporter; actives raise or lower the signal;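 note: background control endpoint measuring basal TAL promoter reporter mRNA not a specific factor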
Method in brief: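 Endogenous transcription-factor activity is sensed in HepG2 cells through transfected cis-promoter reporter constructs. After 24 h dosing, reporter transcripts are quantified by RT-PCR and capillary electrophoresis. Gain or loss of signal is fitted relative to DMSO.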

[16] = ATG_GRE_CIS: Attagene CIS-FACTORIAL HepG2 Assay for human Glucocorticoid Response Elements (GRE) (AID 2282947); conditions: HepG2 GRE cis-reporter, Attagene multiplex mRNA; actives raise or lower the signal
Method in brief: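 Multiplexed cis-reporter mRNA induction, HepG2, 24 h post-dose. RT-PCR, FAM-labelled, HpaI-digested amplicons by CE. Bidirectional fit vs DMSO.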

[17] = target: Hepatocyte nuclear factor 6 (Homo sapiens) (UniProt Q9UBC0); assay: ATG_HNF6_CIS: Attagene CIS-FACTORIAL HepG2 Assay for human Hepatocyte Nuclear Factor 6 (HNF6) (AID 2282952); conditions: HepG2 Attagene cis-factorial HNF6 reporter transcription; actives raise or lower the signal
Hepatocyte nuclear factor 6 (Homo sapiens), sequence (Q9UBC0 whole entry, looked up): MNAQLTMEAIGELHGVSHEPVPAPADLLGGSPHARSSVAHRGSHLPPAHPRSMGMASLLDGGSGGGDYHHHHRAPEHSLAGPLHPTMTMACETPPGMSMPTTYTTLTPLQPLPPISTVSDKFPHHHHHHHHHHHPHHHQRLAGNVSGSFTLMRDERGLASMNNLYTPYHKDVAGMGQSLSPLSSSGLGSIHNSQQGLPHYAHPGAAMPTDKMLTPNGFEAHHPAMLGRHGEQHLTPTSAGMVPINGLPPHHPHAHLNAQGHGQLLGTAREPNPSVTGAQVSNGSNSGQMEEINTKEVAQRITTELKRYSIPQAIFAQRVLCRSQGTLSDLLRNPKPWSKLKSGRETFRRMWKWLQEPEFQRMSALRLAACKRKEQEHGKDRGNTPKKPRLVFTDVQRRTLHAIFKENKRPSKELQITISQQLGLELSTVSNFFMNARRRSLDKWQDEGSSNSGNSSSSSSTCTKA
Method in brief: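 Endogenous transcription factor activity in human HepG2 liver cells was captured through cis-regulated reporter constructs. After 24 h treatment, reporter mRNA was measured by RT-PCR with capillary electrophoresis, and activity was fitted in both directions relative to DMSO.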

[18] = ATG_PPRE_CIS: Attagene CIS-FACTORIAL HepG2 Assay for human Peroxisome Proliferator-activated Response Element (PPRE) (AID 2282958); conditions: HepG2 PPRE cis-element reporter, Attagene transcription factor profiling; actives raise or lower the signal
Method in brief: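 HepG2 cells transiently transfected with multiplexed cis-element reporter units measure endogenous transcription factor activity. After 24 h compound exposure, reporter mRNA is quantified by RT-PCR, 6-FAM labeling, HpaI digestion and capillary electrophoresis; bidirectional fits are made against DMSO baseline.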

[19] = ATG_Sox_CIS: Attagene CIS-FACTORIAL HepG2 Assay for human SRY-box transcription factor (SOX) (AID 2282960); conditions: HepG2 Attagene cis-factorial SOX reporter, mRNA; actives raise or lower the signal
Method in brief: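 HepG2 cells transiently transfected with cis-element-driven multiple reporter transcription units, dosed 24 h; reporter mRNA measured by RT-PCR, FAM labelling, HpaI digestion and capillary electrophoresis. Bidirectional fit versus DMSO baseline.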

[20] = target: Hypoxia-inducible factor 1-alpha (Homo sapiens) (UniProt Q16665); assay: ATG_HIF1a_CIS: Attagene CIS-FACTORIAL HepG2 Assay for human Hypoxia Inducible Factor 1 (HIF1A) (AID 2282951); conditions: HepG2 Attagene cis-factorial HIF1a reporter transcription; actives raise or lower the signal
Hypoxia-inducible factor 1-alpha (Homo sapiens), sequence (Q16665 whole entry, looked up): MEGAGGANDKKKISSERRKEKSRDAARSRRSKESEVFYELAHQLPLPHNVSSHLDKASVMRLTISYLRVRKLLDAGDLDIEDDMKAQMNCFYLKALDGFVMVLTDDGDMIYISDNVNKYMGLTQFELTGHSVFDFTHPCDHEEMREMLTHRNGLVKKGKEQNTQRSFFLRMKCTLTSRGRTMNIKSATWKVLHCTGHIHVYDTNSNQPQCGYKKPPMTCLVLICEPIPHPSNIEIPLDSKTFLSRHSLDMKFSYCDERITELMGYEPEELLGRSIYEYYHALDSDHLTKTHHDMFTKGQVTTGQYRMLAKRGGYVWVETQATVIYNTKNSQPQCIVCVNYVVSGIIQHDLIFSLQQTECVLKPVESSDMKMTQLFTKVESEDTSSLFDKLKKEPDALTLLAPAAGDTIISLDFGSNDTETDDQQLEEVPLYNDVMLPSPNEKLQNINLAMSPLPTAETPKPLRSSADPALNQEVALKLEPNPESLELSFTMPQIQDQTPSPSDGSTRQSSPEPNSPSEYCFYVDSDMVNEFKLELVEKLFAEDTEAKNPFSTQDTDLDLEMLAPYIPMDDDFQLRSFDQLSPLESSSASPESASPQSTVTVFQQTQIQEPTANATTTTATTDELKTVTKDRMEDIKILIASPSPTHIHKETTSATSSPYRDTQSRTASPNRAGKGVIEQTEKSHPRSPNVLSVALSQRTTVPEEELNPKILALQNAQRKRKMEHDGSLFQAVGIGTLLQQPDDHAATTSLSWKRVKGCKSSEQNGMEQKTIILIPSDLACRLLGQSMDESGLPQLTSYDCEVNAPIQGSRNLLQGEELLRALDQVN
Method in brief: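 HepG2 cells transiently transfected with multiplexed cis-promoter reporter units; reporter mRNA read 24 h after dosing by RT-PCR, 6-FAM primer-extension labelling, HpaI digestion and capillary electrophoresis. Bidirectional fit versus DMSO baseline.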

Measured: AC50

CC[C@H]1OC(=O)[C@H](C)[C@@H](O[C@H]2C[C@@](C)(OC)[C@@H](O)[C@H](C)O2)[C@H](C)[C@@H](O[C@@H]2O[C@H](C)C[C@H](N(C)C)[C@H]2O)[C@](C)(O)C[C@@H](C)C(=O)[C@H](C)[C@@H](O)[C@]1(C)O
not listed: [16] | [17] | [18] | [19] | [20]
inactive: all other assays above

CCOC(=O)CC(CC(=O)OCC)(OC(C)=O)C(=O)OCC
active: [8] 27.3 µM
not listed: [16] | [17] | [18] | [19] | [20]
inactive: all other assays above

COCCOc1cc2cc(C(=O)NC3CCN(C(C)C)CC3)n(CC(=O)Nc3ccc(Cl)cn3)c2cn1
active: [1] 139 µM | [5] 135 µM | [7] 124 µM | [8] 144 µM | [10] 100 µM | [11] 26.5 µM | [14] 108 µM
inactive: [16] | [2] | [3] | [4] | [12] | [13] | [15]

Cc1c(-c2cccnc2)c2ccccc2n1CCCCC(=O)O
active: [18] 5.71 µM
not listed: [16] | [20]
inactive: all other assays above

Nc1cccc(N)c1
not listed: [16] | [18] | [20]
inactive: all other assays above

CNS(=O)(=O)c1cc(C(=O)N2CCC(CCN3C4CCC3CC(n3c(C)nc5ccccc53)C4)(c3cccc(F)c3)CC2)c(Cl)cc1F (centres undefined)
active: [1] 8.05 µM | [8] 1.08 µM | [18] 3.63 µM | [11] 3.32 µM | [14] 7.52 µM
not listed: [6] | [16] | [17] | [20]
inactive: all other assays above

O=C1OC(=O)C2C3C=CC(C3)C12 (centres undefined)
not listed: [6] | [16] | [19]
inactive: all other assays above

CC(C)=CCCC(C)CCO (centres undefined)
active: [20] 178 µM | [8] 26.6 µM | [14] 167 µM
not listed: [6] | [16] | [19]
inactive: all other assays above
